This note sets out measurements from PubChem BioAssay (NCATS).

Several values for one entry are separate records, joined by “and”; a condition that tells them apart may be missing. Identical values can stand only once. Unmarked numbers belong to inactive results. Inconclusive results are not listed. Activity calls are given as the source filed them. Unless noted, calls follow the shape of the dose curve; as a rule, active = well fitted curve in the direction sought with a large enough effect; inconclusive = small, poorly fitted or top-dose-only effect, or another doubt; inactive = no such curve, though single readings can be large; an effect the other way counts as inactive or inconclusive.

The target in test [1] is Endonuclease 4 (Escherichia coli (strain K12)) (UniProt P0A6C1). Nature of the test: Counterscreen for APE1 Inhibitors: qHTS Validation Assay for Inhibitors of Endonuclease IV (AID 1708). Also: potency is read from the fitted curve at half-maximal effect. The essentials: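 Enzymatic AP-site incision assay using a double-stranded THF substrate labelled with TAMRA and BHQ-2; released fluorescence signals activity. Enzyme 2 nM, substrate 50 nM, 15 min compound preincubation.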
In general terms: Counterscreens check selectivity or assay interference.

The nature of test [2]: qHTS for differential inhibitors of proliferation of Plasmodium falciparum line 7G8 (AID 1815).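 Also: parasite growth measured after three days of incubation; plate controls were vehicle wells for no effect and reference inhibitor wells for full effect.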 A general note: Quantitative high-throughput screening tests each substance at several concentrations.
A short description of test [3]: qHTS for differential inhibitors of proliferation of Plasmodium falciparum line D10 (AID 1877).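 Also: parasites grown with compound for 72 h before DNA staining; plate controls were vehicle wells for no effect and reference inhibitor wells for full effect.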
A short description of test [4]: qHTS for differential inhibitors of proliferation of Plasmodium falciparum line HB3 (AID 1886).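 Also: parasites grown with compound for 72 h before SYBR Green readout; plate controls were vehicle for no effect and reference inhibitor for full effect.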 The conditions noted are these: Potency: Plasmodium falciparum HB3 proliferation inhibition.
Test [5] has as its target Ferritin light chain (Equus caballus) (UniProt P02791). The experiment in a line: qHTS Validation Assay for Identification of Novel General Anesthetics (AID 2323). Also: series mostly up to about 77 µM; % is scaled to controls: 0 for no effect and ±100 for the full control effect. The essentials:
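Competitive displacement of the profluorescent anesthetic 1-AMA (50% saturated, PBS) from 10 uM apoferritin, 10 min, room temperature. Activity is normalized 380/535 nm fluorescence; concentration-response fitted with a four-parameter Hill equation.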

In test [6] the target is ATP-dependent DNA helicase Q1 (Homo sapiens) (UniProt P46063). Nature of the test: qHTS Validation Assay for Inhibitors of RecQ-Like Dna Helicase 1 (RECQ1) (AID 2353).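 Also: plate controls were DMSO vehicle for no effect and enzyme-free control for full effect.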 The procedure, abridged: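 50 nM RECQ1T1 preincubated 15 min with compound in Tris pH 8.0 buffer with MgCl2, DTT, Tween-20 and 2.5 ug/ml poly(dI-dC); started with 200 nM TAMRA/BHQ-2 forked duplex and 2 mM ATP. Unwinding read as fluorescence (525/598 nm), two reads 2 h apart.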

A short description of test [7]: Validation screen for small molecules that induce DNA re-replication in MCF 10A normal breast cells (AID 463097). Also: 0% is about no effect; nearly all actives have a fitted effect of over 60% in size. The essentials: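 Read-out is Hoechst total nuclear intensity by fluorescence scanning imager, flagging increased high-DNA-content nuclei. Compounds were incubated with MCF 10A cells for 48 hr (37 C, 5% CO2) before 40 min staining.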
Test [8] in a line: Quantitative high throughput screen for delayed death inhibitors of the malarial parasite plastid, 96 hour incubation (AID 488745). Also: series mostly up to about 29 µM; % is scaled to controls: 0 for no effect and ±100 for the full control effect; nearly all actives have a fitted effect of over 70% in size. The essentials:
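P. falciparum carrying an integrated firefly luciferase reporter, grown in erythrocytes (2% hematocrit, 0.1% parasitemia final) in RPMI 1640/0.5% Albumax, was exposed to compound for 96 h (two generations) at 37 C, 5% CO2. Luminescence decrease indicated growth inhibition.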

Test [9] is described as follows: Quantitative high throughput screen for delayed death inhibitors of the malarial parasite plastid, 48 hour incubation (AID 488752). Also: % is scaled to controls: 0 for no effect and ±100 for the full control effect; nearly all actives have a fitted effect of over 65% in size. The essentials:
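Erythrocytes infected with P. falciparum carrying an integrated firefly luciferase reporter (2% hematocrit, 0.1% parasitemia final) were exposed to compounds in RPMI 1640/0.5% Albumax for 48 h at 37 C, 5% CO2. Growth inhibition was scored as reduced luminescence.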

The target of test [10] is M-phase phosphoprotein 8 (Homo sapiens) (UniProt Q99549). The experiment in a line: qHTS Validation Assay for Inhibitors for MPP8 Chromodomain Interactions with Methylated Histone Tails (AID 488949). Also: potency is read from the fitted curve at half-maximal effect; nearly all actives have a fitted effect of over 55% in size. The procedure, abridged:
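AlphaScreen proximity signal from streptavidin donor and Ni-chelate acceptor beads (10 ug/mL each) reported binding of MPP8 to trimethyl-K9 H3(1-18) peptide, both at 50 nM. The complex formed 30 min before a 30 min compound exposure at room temperature, in PBS pH 7.4.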

Test [11] deals with Transient receptor potential cation channel subfamily V member 1 (Homo sapiens) (UniProt Q8NER1). Nature of the test: HTS Assay for Compounds that Act as Enhancers of the Vanilloid Receptor 1 (AID 488979). Also: 0% is about no effect. The procedure, abridged:
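Calcium influx kinetics via Fluo-8 (480/520 nm) in TRPV1-expressing cells, 2000/well cultured overnight at 35.5C. Compound-alone read 3 min (agonist phase), followed by EC20 capsaicin challenge for 2 min (enhancer phase).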

Test [12] has as its target Thyrotropin receptor (Homo sapiens) (UniProt P16473). Nature of the test: qHTS Assay for Antagonists of the Thyroid Stimulating Hormone Receptor (AID 488980). Also: series mostly up to about 58 µM; 0% is about no effect. The essentials:
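Inhibition of cAMP raised by EC80 TSH (4 nM final) was read by HTRF, with lysate cAMP competing against cAMP-d2 for cryptate antibody after 30 min at room temperature. The cells were transfected HEK293 held in phosphodiesterase inhibitor RO 20-1724 at 70 uM.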

The target of test [13] is Tyrosyl-DNA phosphodiesterase 1 (Homo sapiens) (UniProt Q9NUW8). The experiment in a line: Confirmation Assay for Inhibitors of Tyrosyl-DNA Phosphodiesterase (TDP1) (AID 489007). Also: potency is read from the fitted curve at half-maximal effect; nearly all actives have a fitted effect of over 40% in size. The conditions noted are these: recombinant human TDP1 enzymatic activity, dose-response. The essentials:
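Recombinant E. coli-expressed Tdp1 (1 nM final) was preincubated with compounds 15 min at room temperature, then reacted 5 min with 15 nM 5'-biotin/3'-phosphotyrosine-FITC DNA substrate; cleavage read as loss of AlphaScreen signal (10 ug/ml beads, 10 min).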

Test [14] has as its target Thyrotropin-releasing hormone receptor (Homo sapiens) (UniProt P34981). Nature of the test: qHTS for Small Molecule Agonists and Allosteric Enhancers of Human TRH Receptor: Validation Screen for Agonists (AID 493127;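 active = calcium activation more than 3 SD above the typical response in the agonist read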;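 also: intracellular calcium rise by fluo-8 fluorescence before TRH EC20 addition; 0% is about no effect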). Conditions: TRH receptor agonist cell assay; at 2 µM; stronger effect = higher value. The procedure, abridged:
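TRHR-expressing cells were plated overnight in serum-containing medium, then loaded with fluo-8 calcium dye at room temperature for 30 min–1.5 h. After a 10 s baseline, compound was pin-transferred and calcium fluorescence (ex 480/em 530) read kinetically for agonist response.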

The target in test [15] is Galactokinase (Homo sapiens) (UniProt P51570). Nature of the test: qHTS Validation Assay for Inhibitors of Human Galactokinase (GALK) (AID 493189). Also: 0% is about no effect. The essentials: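 Inhibition was measured as remaining ATP, detected by luciferase luminescence after a 1 h room-temperature reaction. Final conditions: 5 nM GALK, 100 uM galactose, 35 uM ATP, pH 8.0 HEPES buffer.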
A short description of test [16]: Validation screen for small molecules that induce DNA re-replication in SW480 colon adenocarcinoma cells (AID 504364). Also: 0% is about no effect. The essentials: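 SW480 cells seeded at 250 per well were exposed to compound or DMSO for 48 hr at 37 C, 5% CO2, then stained with Hoechst for 40 min. DNA content per nucleus was imaged (405 nm ex, 500-530 nm em).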
In test [17] the target is DNA dC->dU-editing enzyme APOBEC-3G (Homo sapiens) (UniProt Q9HC16). Nature of the test: qHTS for inhibitors of Vif-A3G interactions: Validation (AID 588379). Also: 0% is about no effect. The essentials: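 HeLa cells stably expressing Vif and A3G-eYFP, 700 cells/well, incubated overnight at 37 deg C, then exposed to compound overnight at 37 deg C. Inhibition of Vif-mediated degradation read as increased yellow fluorescence (Ex 488/Em 500-530) by laser-scanning cytometry.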

Test [18] in a line: Confirmatory screen GU Rhodamine qHTS for Zika virus inhibitors qHTS (AID 1347157). Also: potency is read from the fitted curve at half-maximal effect; nearly all actives have a fitted effect of over 70% in size. The essentials:
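Percent inhibition came from the 15-min rise in Rhodamine110 fluorescence (1.5 microM substrate, ~15% conversion), normalized to no-inhibitor and no-enzyme wells and Hill-fitted. Unlinked protease, 25 nM, pH 8.0 Tris buffer; compounds up to 114 microM, 15-min preincubation.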

A short description of test [19]: Confirmatory screen NINDS Rhodamine qHTS for Zika virus inhibitors (AID 1347161). Also: potency is read from the fitted curve at half-maximal effect; nearly all actives have a fitted effect of over 60% in size. The essentials:
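Single-chain NS2B-NS3 protease, 25 nM, pH 8.0; compounds preincubated 15 min. Activity: Rhodamine110 release from 1.5 microM substrate over 15 min, room temperature, data fitted to 4-parameter Hill.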

Test [20] concerns Zika virus NS2B-NS3 protease (linked construct). The experiment in a line: 384 well plate NINDS Rhodamine confirmatory qHTS for Zika virus inhibitors (AID 1347164).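 Also: fluorescence from protease cleavage of Ac-LKRR-rhodamine 110 substrate; potency is read from the fitted curve at half-maximal effect; nearly all actives have a fitted effect of over 65% in size.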 The procedure, abridged: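 Fluorescence at 485/538 nm was measured 25 minutes after adding 10 microM Ac-LKRR-Rd substrate, in the dark at room temperature. The protease (5, 30 or 60 nM final) had been preincubated ~15 minutes with compound; aprotinin as control.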

Test [21] is described as follows: Tertiary RLuc qRT-PCR qHTS assay for Zika virus inhibitors (AID 1347169). Also: top concentration of the series differs between compounds; % is scaled to controls: 0 for no effect and ±100 for the full control effect; nearly all actives have a fitted effect of over 55% in size. The procedure, abridged: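 Orthogonal cell-based readout: luminescence measured 1-1.5 hrs after adding live-cell Renilla substrate to Vero cells that had been infected with ZIKV-RLuc (MOI 1-2) post-compound, incubated 48-72 hrs at 37 degrees C.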
A general note: Quantitative PCR measures a nucleic acid by following its amplification.

Tyrosyl-DNA phosphodiesterase 1 (Homo sapiens), sequence (Q9NUW8 whole entry, looked up): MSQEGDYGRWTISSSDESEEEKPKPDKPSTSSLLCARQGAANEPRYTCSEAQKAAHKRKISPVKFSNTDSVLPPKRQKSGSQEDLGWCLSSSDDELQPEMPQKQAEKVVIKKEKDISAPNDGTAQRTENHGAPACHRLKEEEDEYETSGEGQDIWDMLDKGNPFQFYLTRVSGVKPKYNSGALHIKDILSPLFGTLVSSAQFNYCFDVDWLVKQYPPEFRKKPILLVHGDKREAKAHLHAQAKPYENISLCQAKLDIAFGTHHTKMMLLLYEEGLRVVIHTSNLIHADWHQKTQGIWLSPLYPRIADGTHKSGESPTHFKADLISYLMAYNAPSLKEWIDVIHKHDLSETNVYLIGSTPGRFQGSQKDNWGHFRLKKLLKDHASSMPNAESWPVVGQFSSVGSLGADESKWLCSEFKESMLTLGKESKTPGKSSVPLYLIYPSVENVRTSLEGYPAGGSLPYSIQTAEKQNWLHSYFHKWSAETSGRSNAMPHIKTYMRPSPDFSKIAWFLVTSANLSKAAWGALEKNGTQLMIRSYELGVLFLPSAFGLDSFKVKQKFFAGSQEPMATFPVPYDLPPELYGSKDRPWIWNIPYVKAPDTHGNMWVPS
Thyrotropin receptor (Homo sapiens), sequence (P16473 whole entry, looked up): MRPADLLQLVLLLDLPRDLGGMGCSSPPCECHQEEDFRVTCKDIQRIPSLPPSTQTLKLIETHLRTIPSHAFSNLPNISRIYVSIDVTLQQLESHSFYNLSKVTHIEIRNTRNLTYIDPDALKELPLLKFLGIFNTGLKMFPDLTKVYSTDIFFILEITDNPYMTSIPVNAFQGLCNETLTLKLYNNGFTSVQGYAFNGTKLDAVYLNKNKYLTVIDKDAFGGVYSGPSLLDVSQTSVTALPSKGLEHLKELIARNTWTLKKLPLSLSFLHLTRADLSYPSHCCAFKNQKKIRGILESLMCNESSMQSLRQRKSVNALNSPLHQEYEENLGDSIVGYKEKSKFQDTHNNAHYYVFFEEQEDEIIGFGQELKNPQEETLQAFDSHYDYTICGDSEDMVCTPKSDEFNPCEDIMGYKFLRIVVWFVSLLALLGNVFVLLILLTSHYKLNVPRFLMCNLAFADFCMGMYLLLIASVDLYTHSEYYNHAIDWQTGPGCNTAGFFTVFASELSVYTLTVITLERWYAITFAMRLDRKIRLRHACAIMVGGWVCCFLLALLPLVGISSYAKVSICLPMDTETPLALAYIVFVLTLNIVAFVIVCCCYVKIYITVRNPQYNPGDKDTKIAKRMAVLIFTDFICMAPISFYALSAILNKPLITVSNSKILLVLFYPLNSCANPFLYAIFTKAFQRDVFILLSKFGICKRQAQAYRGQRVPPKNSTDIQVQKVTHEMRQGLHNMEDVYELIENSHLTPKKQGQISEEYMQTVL
M-phase phosphoprotein 8 (Homo sapiens), sequence (Q99549 whole entry, looked up): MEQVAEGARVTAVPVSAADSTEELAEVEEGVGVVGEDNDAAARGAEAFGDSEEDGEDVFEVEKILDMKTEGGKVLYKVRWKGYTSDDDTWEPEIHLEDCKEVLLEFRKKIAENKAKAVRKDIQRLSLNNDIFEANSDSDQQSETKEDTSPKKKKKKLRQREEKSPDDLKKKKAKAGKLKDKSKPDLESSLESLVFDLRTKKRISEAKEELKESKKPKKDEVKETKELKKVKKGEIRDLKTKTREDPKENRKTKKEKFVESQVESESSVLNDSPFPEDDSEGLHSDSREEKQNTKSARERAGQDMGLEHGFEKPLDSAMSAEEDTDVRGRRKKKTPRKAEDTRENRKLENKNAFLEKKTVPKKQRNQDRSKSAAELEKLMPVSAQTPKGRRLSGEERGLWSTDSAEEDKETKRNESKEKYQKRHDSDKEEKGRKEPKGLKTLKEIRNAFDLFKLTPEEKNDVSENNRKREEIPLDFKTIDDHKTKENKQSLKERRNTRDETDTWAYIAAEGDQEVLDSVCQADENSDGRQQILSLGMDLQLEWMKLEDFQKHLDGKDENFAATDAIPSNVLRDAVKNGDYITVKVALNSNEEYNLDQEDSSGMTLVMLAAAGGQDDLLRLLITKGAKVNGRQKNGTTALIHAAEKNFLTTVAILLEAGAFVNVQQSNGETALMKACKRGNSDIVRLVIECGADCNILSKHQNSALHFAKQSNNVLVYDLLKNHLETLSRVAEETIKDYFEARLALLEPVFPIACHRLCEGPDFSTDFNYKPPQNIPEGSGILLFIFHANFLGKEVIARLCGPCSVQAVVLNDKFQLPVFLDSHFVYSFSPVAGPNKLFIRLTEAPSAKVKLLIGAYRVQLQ
Thyrotropin-releasing hormone receptor (Homo sapiens), sequence (P34981 whole entry, looked up): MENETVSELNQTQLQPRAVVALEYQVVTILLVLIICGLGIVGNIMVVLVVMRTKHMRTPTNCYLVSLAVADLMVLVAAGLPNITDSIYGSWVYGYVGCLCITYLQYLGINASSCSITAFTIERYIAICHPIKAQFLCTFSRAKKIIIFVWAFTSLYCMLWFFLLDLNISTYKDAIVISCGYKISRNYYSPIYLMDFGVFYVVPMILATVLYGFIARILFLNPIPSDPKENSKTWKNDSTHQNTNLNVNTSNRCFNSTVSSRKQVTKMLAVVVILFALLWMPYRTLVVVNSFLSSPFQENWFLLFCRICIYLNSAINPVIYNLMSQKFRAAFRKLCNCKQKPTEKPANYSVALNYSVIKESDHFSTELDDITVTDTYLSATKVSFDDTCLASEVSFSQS
DNA dC->dU-editing enzyme APOBEC-3G (Homo sapiens), sequence (Q9HC16 whole entry, looked up): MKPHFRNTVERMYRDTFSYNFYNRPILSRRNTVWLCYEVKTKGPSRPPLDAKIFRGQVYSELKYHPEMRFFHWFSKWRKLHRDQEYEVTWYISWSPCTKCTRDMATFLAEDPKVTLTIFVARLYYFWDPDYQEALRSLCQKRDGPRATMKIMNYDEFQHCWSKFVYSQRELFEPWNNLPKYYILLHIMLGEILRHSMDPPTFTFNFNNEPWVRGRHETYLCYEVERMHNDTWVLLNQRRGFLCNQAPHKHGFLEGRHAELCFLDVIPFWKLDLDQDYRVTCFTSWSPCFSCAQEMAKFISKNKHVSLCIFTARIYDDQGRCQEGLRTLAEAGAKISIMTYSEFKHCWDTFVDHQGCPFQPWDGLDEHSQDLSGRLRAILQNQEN
Galactokinase (Homo sapiens), sequence (P51570 whole entry, looked up): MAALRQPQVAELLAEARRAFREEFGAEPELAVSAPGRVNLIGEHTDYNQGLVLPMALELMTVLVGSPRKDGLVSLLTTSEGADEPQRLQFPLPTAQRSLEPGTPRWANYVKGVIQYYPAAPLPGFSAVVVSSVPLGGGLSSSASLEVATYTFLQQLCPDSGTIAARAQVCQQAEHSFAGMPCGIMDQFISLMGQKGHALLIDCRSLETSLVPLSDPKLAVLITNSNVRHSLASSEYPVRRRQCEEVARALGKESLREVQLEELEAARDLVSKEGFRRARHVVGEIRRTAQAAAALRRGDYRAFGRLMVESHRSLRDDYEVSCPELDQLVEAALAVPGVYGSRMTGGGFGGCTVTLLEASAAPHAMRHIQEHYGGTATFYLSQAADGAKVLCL
Ferritin light chain (Equus caballus), sequence (P02791 2-175 limits assumed): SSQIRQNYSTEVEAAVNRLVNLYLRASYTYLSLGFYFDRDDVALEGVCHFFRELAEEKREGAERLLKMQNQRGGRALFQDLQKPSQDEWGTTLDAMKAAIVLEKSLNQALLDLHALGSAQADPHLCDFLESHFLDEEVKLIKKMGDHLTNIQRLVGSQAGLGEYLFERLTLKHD
Transient receptor potential cation channel subfamily V member 1 (Homo sapiens), sequence (Q8NER1 whole entry, looked up): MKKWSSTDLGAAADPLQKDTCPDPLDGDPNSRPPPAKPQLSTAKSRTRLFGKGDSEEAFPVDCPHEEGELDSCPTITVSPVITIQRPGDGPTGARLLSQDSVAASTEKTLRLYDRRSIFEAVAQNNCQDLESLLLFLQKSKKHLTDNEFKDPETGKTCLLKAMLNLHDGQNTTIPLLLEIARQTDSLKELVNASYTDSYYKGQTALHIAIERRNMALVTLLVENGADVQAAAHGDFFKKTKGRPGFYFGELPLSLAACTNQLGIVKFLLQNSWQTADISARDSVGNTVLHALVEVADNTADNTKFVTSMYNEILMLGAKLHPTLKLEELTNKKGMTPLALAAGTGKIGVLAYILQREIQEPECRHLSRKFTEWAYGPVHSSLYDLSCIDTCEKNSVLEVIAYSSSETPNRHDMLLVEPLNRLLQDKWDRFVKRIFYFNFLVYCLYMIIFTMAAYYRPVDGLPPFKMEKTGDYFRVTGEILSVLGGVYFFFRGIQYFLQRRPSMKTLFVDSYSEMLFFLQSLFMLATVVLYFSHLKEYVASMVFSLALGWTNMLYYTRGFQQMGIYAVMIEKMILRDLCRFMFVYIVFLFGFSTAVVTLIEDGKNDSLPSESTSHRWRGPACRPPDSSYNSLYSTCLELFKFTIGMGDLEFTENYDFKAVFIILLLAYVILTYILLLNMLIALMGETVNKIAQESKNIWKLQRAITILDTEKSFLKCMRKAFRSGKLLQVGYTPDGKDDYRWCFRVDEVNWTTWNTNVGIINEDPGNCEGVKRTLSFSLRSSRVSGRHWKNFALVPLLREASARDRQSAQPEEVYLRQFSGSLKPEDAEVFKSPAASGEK

With `O=C(Nc1cc(C(=O)Nc2ccc(S(=O)(=O)O)cc2S(=O)(=O)O)cc(C(=O)Nc2ccc(S(=O)(=O)O)cc2S(=O)(=O)O)c1)Nc1cc(C(=O)Nc2ccc(S(=O)(=O)O)cc2S(=O)(=O)O)cc(C(=O)Nc2ccc(S(=O)(=O)O)cc2S(=O)(=O)O)c1`, the Potency was 6.31 µM (active) in test [1]; 6.31 µM (active) in [10]; 316 nM (active) and 1.26 µM (active) in test [13]; 2.24 µM (active) and 4.47 µM (active) in [18]; 2.24 µM (active) and 2 µM (active) in [19]; 3.55 µM (active) and 3.16 µM (active) in test [20]. The Potency entry in [2], in test [3], in test [4], in [6], in test [7] and in [8] was “inactive” throughout. The Potency result in [9], in [17] and in test [21] was “inactive” each time. For the same compound, the compound was called inactive in test [5], in [11], in [12], in [15] and in test [16]. Besides, the activation in [14] was 0.312%.
